{"source": "PubChem BioAssay (EPA / NIEHS)", "note": "Results filed as inconclusive are left out. Activity calls are given as the source filed them. Rule for the calls: active = hit-call score of the fitted dose curve at least 0.9, where 1 is the maximum; inconclusive = response in the unintended direction; inactive = score below 0.9.", "data": [{"experiment": "ACEA_AR_agonist_AUC_viability: ACEA Biosciences xCELLigence Real-Time Cell Analysis on Androgen Receptor Agonism for Viability (AID 2283775);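 for AC50: viability read 80 hours after compound addition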", "in_short": "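Read-out is area under the impedance curve at 80 h post-dose in 22Rv1 cells, with DMSO as baseline and signal loss taken as reduced viability. Compounds ran in duplicate from 100 uM final.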", "values": [{"smiles": "CNC(=O)N(C)c1nnc(C(C)(C)C)s1", "outcome": "inactive"}, {"smiles": "COC(=O)NC(=S)Nc1ccccc1NC(=S)NC(=O)OC", "AC50": "18.3 µM (active)"}, {"smiles": "CCOC(=O)C(C)OC(=O)c1cc(Oc2ccc(C(F)(F)F)cc2Cl)ccc1[N+](=O)[O-]", "note": "(centres undefined)", "AC50": "74 µM (active)"}, {"smiles": "CC(C)N1C(=O)c2ccccc2NS1(=O)=O", "outcome": "inactive"}, {"smiles": "CN=C=S", "outcome": "inactive"}, {"smiles": "COP(=O)(OC)O/C(C)=C/C(=O)N(C)C", "outcome": "inactive"}, {"smiles": "O=c1n(Cl)c(=O)n(Cl)c(=O)n1Cl", "outcome": "inactive"}, {"smiles": "CC(C)N1C(=O)N(c2ccccc2)CSC1=NC(C)(C)C", "AC50": "28.9 µM (active)"}, {"smiles": "CCCC(=NOCC)C1=C(O)CC(CC(C)SCC)CC1=O", "note": "(centres undefined)", "AC50": "79.5 µM (active)"}, {"smiles": "C=C(C)CN(CC)c1c([N+](=O)[O-])cc(C(F)(F)F)cc1[N+](=O)[O-]", "AC50": "73 µM (active)"}, {"smiles": "Nc1c(Cl)c(Cl)nc(C(=O)O)c1Cl", "outcome": "inactive"}, {"smiles": "CCOc1nc(F)cc2nc(S(=O)(=O)Nc3c(Cl)cccc3Cl)nn12", "outcome": "inactive"}, {"smiles": "Cc1ccc(N=CN(C)C=Nc2ccc(C)cc2C)c(C)c1", "AC50": "14.5 µM (active)"}, {"smiles": "COP(=S)(OC)Oc1ccc([N+](=O)[O-])c(C)c1", "AC50": "87.3 µM (active)"}, {"smiles": "Nc1cnn(-c2ccccc2)c(=O)c1Cl", "outcome": "inactive"}, {"smiles": "Cc1nc(N(C)C)nc(OC(=O)N(C)C)c1C", "outcome": "inactive"}, {"smiles": "COC(=O)c1c(C(F)F)nc(C(F)(F)F)c(C2=NCCS2)c1CC(C)C", "outcome": "inactive"}, {"smiles": "COc1cc(Cl)c(OC)cc1Cl", "outcome": "inactive"}, {"smiles": "CC1(C)C(C=C(Cl)Cl)C1C(=O)OC(C#N)c1cccc(Oc2ccccc2)c1", "note": "(centres undefined)", "AC50": "73.1 µM (active)"}, {"smiles": "COCC(=O)N(c1c(C)cccc1C)C(C)C(=O)OC", "note": "(centres undefined)", "outcome": "inactive"}, {"smiles": "CC(C)=CC1C(C(=O)OCc2coc(Cc3ccccc3)c2)C1(C)C", "note": "(centres undefined)", "AC50": "46 µM (active)"}, {"smiles": "Cc1c(COC(=O)[C@@H]2[C@H](/C=C(\\Cl)C(F)(F)F)C2(C)C)cccc1-c1ccccc1", "AC50": "69.3 µM (active)"}, {"smiles": "N#Cc1c(Cl)cccc1Cl", "outcome": "inactive"}, {"smiles": "CCSC(=O)N1CCCCCC1", "outcome": "inactive"}, {"smiles": "CC1(C)CCC(=Cc2ccc(Cl)cc2)C1(O)Cn1cncn1", "note": "(centres undefined)", "outcome": "inactive"}, {"smiles": "CCN(CC)C(=O)C(C)Oc1cccc2ccccc12", "note": "(centres undefined)", "outcome": "inactive"}, {"smiles": "CC(C)Oc1cccc(NC(=O)c2ccccc2C(F)(F)F)c1", "outcome": "inactive"}, {"smiles": "Clc1nc(Cl)nc(Nc2ccccc2Cl)n1", "outcome": "inactive"}, {"smiles": "CCN(CC)c1nc(C)cc(OP(=S)(OC)OC)n1", "AC50": "87.1 µM (active)"}, {"smiles": "CC1(C)C(C(=O)OC(C#N)c2cccc(Oc3ccccc3)c2)C1(C)C", "note": "(centres undefined)", "AC50": "50 µM (active)"}, {"smiles": "CCC(C)n1c(=O)[nH]c(C)c(Br)c1=O", "note": "(centres undefined)", "outcome": "inactive"}, {"smiles": "COC(=O)N(C(=O)N1CO[C@@]2(C(=O)OC)Cc3cc(Cl)ccc3C2=N1)c1ccc(OC(F)(F)F)cc1", "AC50": "18.3 µM (active)"}, {"smiles": "CN/C(=N\\[N+](=O)[O-])NCc1cnc(Cl)s1", "outcome": "inactive"}, {"smiles": "COCC(C)N(C(=O)CCl)c1c(C)csc1C", "note": "(centres undefined)", "outcome": "inactive"}, {"smiles": "OC(c1ccc(Cl)cc1)(c1ccc(Cl)cc1)C(Cl)(Cl)Cl", "AC50": "14.5 µM (active)"}, {"smiles": "C=CCOC(=O)C(C)(C)OC(=O)c1cc(-n2c(=O)cc(C(F)(F)F)n(C)c2=O)ccc1Cl", "AC50": "50.5 µM (active)"}]}, {"experiment": "ACEA_AR_antagonist_AUC_viability: ACEA Biosciences xCELLigence Real-Time Cell Analysis on Androgen Receptor Antagonism for Viability (AID 2283776);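 note: 22Rv1 human prostate cancer cells growing on impedance electrode plates; area under impedance growth curve at 80 h after dosing as viability; hits lower the growth signal relative to DMSO meaning cytotoxicity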", "in_short": "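Viability endpoint from label-free cell-index monitoring: 22Rv1 cultures treated with an eight-point 1:4 dilution series starting at 100 uM final, AUC at 80 h fitted against DMSO.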", "values": [{"smiles": "CNC(=O)N(C)c1nnc(C(C)(C)C)s1", "outcome": "inactive"}, {"smiles": "COC(=O)NC(=S)Nc1ccccc1NC(=S)NC(=O)OC", "AC50": "21.6 µM (active)"}, {"smiles": "CCOC(=O)C(C)OC(=O)c1cc(Oc2ccc(C(F)(F)F)cc2Cl)ccc1[N+](=O)[O-]", "note": "(centres undefined)", "AC50": "50 µM (active)"}, {"smiles": "CC(C)N1C(=O)c2ccccc2NS1(=O)=O", "outcome": "inactive"}, {"smiles": "CN=C=S", "outcome": "inactive"}, {"smiles": "COP(=O)(OC)O/C(C)=C/C(=O)N(C)C", "outcome": "inactive"}, {"smiles": "O=c1n(Cl)c(=O)n(Cl)c(=O)n1Cl", "outcome": "inactive"}, {"smiles": "CC(C)N1C(=O)N(c2ccccc2)CSC1=NC(C)(C)C", "AC50": "50 µM (active)"}, {"smiles": "CCCC(=NOCC)C1=C(O)CC(CC(C)SCC)CC1=O", "note": "(centres undefined)", "outcome": "inactive"}, {"smiles": "C=C(C)CN(CC)c1c([N+](=O)[O-])cc(C(F)(F)F)cc1[N+](=O)[O-]", "AC50": "50 µM (active)"}, {"smiles": "Nc1c(Cl)c(Cl)nc(C(=O)O)c1Cl", "outcome": "inactive"}, {"smiles": "Cc1ccc(N=CN(C)C=Nc2ccc(C)cc2C)c(C)c1", "AC50": "17.6 µM (active)"}, {"smiles": "COP(=S)(OC)Oc1ccc([N+](=O)[O-])c(C)c1", "AC50": "71.9 µM (active)"}, {"smiles": "Nc1cnn(-c2ccccc2)c(=O)c1Cl", "outcome": "inactive"}, {"smiles": "COC(=O)c1c(C(F)F)nc(C(F)(F)F)c(C2=NCCS2)c1CC(C)C", "outcome": "inactive"}, {"smiles": "COc1cc(Cl)c(OC)cc1Cl", "outcome": "inactive"}, {"smiles": "CC1(C)C(C=C(Cl)Cl)C1C(=O)OC(C#N)c1cccc(Oc2ccccc2)c1", "note": "(centres undefined)", "outcome": "inactive"}, {"smiles": "CC(C)=CC1C(C(=O)OCc2coc(Cc3ccccc3)c2)C1(C)C", "note": "(centres undefined)", "AC50": "40.4 µM (active)"}, {"smiles": "Cc1c(COC(=O)[C@@H]2[C@H](/C=C(\\Cl)C(F)(F)F)C2(C)C)cccc1-c1ccccc1", "AC50": "31.4 µM (active)"}, {"smiles": "N#Cc1c(Cl)cccc1Cl", "outcome": "inactive"}, {"smiles": "CCSC(=O)N1CCCCCC1", "outcome": "inactive"}, {"smiles": "CC1(C)CCC(=Cc2ccc(Cl)cc2)C1(O)Cn1cncn1", "note": "(centres undefined)", "outcome": "inactive"}, {"smiles": "CCN(CC)C(=O)C(C)Oc1cccc2ccccc12", "note": "(centres undefined)", "outcome": "inactive"}, {"smiles": "CC(C)Oc1cccc(NC(=O)c2ccccc2C(F)(F)F)c1", "outcome": "inactive"}, {"smiles": "Clc1nc(Cl)nc(Nc2ccccc2Cl)n1", "outcome": "inactive"}, {"smiles": "CCN(CC)c1nc(C)cc(OP(=S)(OC)OC)n1", "AC50": "83.3 µM (active)"}, {"smiles": "CC1(C)C(C(=O)OC(C#N)c2cccc(Oc3ccccc3)c2)C1(C)C", "note": "(centres undefined)", "AC50": "50 µM (active)"}, {"smiles": "CCC(C)n1c(=O)[nH]c(C)c(Br)c1=O", "note": "(centres undefined)", "outcome": "inactive"}, {"smiles": "COC(=O)N(C(=O)N1CO[C@@]2(C(=O)OC)Cc3cc(Cl)ccc3C2=N1)c1ccc(OC(F)(F)F)cc1", "AC50": "18.5 µM (active)"}, {"smiles": "CN/C(=N\\[N+](=O)[O-])NCc1cnc(Cl)s1", "outcome": "inactive"}, {"smiles": "COCC(C)N(C(=O)CCl)c1c(C)csc1C", "note": "(centres undefined)", "AC50": "33 µM (active)"}, {"smiles": "OC(c1ccc(Cl)cc1)(c1ccc(Cl)cc1)C(Cl)(Cl)Cl", "AC50": "13 µM (active)"}, {"smiles": "C=CCOC(=O)C(C)(C)OC(=O)c1cc(-n2c(=O)cc(C(F)(F)F)n(C)c2=O)ccc1Cl", "AC50": "50.5 µM (active)"}]}]}
